Results from PubChem BioAssay.
The source made the active and inactive calls. Unless noted, no rule for the calls is given here.

What was measured:
[1] = test system: XIP peptide (Xip251-270) binding; assay: XIP fragment 251-270 binding compounds – biochemical, small-molecule microarray, fluorescence 635/667 nm, 0.1 µg/mL protein, primary screen (AID 1182); details: fluorescent protein binding, 635 nm, higher = more signal, called active from +8 up or from −8 down
[2] = test system: XIP peptide (Xip251-270); assay: compounds binding XIP fragment 251-270 – biochemical, small-molecule microarray, fluorescence 635/667 nm, 0.5 µg/mL protein, primary screen (AID 1183); details: fluorescence 635 nm, higher = more signal
[3] = blood-stage malaria parasite viability loss – strain 3D7, DAPI fluorescence, 100 nL, primary screen (AID 1184);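 also: parasites grown inside human red blood cells in medium with human serum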; details: P. falciparum 3D7 growth, 3 d, higher = more signal
[4] = target: Homeobox protein Hox-A13 (Mus musculus) (UniProt Q62424); assay: disruptors of Hoxa13 oligonucleotide interaction – biochemical, fluorescence polarization, labeled oligonucleotide, primary screen (AID 1185); details: Hoxa13:DNA binding, 15 min, higher = more signal, called active from +8 up or from −8 down
[5] = blockers of DNA damage checkpoint Chk1 activation – imaging, HeLa, hydroxyurea, phospho-Chk1 antibody, percent positive cells, primary screen (AID 1186); details: hydroxyurea-induced phospho-Chk1 immunofluorescence imaging, higher = more signal
[6] = blockers of DNA damage checkpoint Chk1 activation – imaging, HeLa, hydroxyurea, phospho-Chk1 nuclear intensity, primary screen (AID 1187); details: hydroxyurea-induced phospho-Chk1 immunofluorescence imaging, higher = more signal

Chain of Homeobox protein Hox-A13 (Mus musculus) (Q62424 whole entry, looked up): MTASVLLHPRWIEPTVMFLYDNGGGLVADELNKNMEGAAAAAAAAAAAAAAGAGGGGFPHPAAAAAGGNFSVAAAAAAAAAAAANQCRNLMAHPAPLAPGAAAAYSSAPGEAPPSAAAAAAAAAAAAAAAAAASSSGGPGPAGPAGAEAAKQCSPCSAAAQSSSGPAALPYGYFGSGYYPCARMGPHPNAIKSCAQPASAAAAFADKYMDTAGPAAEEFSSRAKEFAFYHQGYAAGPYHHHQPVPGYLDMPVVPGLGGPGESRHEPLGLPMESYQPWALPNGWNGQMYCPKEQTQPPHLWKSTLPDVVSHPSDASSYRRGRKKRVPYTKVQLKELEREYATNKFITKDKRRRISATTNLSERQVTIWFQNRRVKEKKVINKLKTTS

C=CC[C@@]1(C(=O)NCCCOC)N=C(c2ccc(OCCCO)cc2)O[C@@H]1c1ccccc1CN=[N+]=[N-]
composite z-score [1]: 0.204 (inactive) | composite z-score [2]: 0.44 | z-score [3]: -2.25 | z-score [4]: -5.2 (inactive) | z-score [5]: -0.551 (inactive) | z-score [6]: -0.721 (inactive)

CC(C)N1CC=CC23O[C@@H]4/C=C\CCCOC(=O)C4[C@H]2C(=O)N(C(C)CO)[C@@H]3C1=O (some centres not stated)
composite z-score [1]: -0.0835 (inactive) | composite z-score [2]: 0.0575 | z-score [3]: 0.261 | z-score [4]: -4.1 (inactive) | z-score [5]: -1.36 (inactive) | z-score [6]: -0.988 (inactive)

CC(C)[Si]1(C(C)C)OCc2cc(-c3ccc(-c4ccc(Cl)c(Cl)c4)o3)nc(-c3ccc(Oc4ccccc4)cc3)c21
composite z-score [1]: 0.146 (inactive) | composite z-score [2]: 0.548 | z-score [3]: -0.497 | z-score [4]: -1.74 (inactive) | z-score [5]: 0.0415 (inactive) | z-score [6]: -0.0792 (inactive)

C=CCNC(=O)[C@@H]1[C@H]2C(=O)O[C@H](c3ccccc3)[C@H](c3ccccc3)N2[C@H](c2ccc(OCCO)cc2)[C@@]12C(=O)N(C(=O)OCCOC)c1ccccc12
composite z-score [1]: 1.44 (inactive) | composite z-score [2]: 0.718 | z-score [3]: -0.643 | z-score [4]: -3.58 (inactive) | z-score [5]: -0.0546 (inactive) | z-score [6]: 0.0358 (inactive)

C=C(C(=O)CC[C@H](OC(=O)c1ccccc1-c1ccccc1C(=O)O)c1ccc(OCCO)cc1)C(C)C
composite z-score [1]: 0.0052 (inactive) | composite z-score [2]: 0.569 | z-score [3]: -2.71 | z-score [4]: -6.36 (inactive) | z-score [5]: -0.0593 (inactive) | z-score [6]: -0.326 (inactive)

COC(=O)[C@@]1(Cc2ccc(F)cc2)[C@H]2c3cc(C(=O)N(C)C)n(Cc4ccc(C(F)(F)F)nc4)c3C[C@H]2CN1C(=O)c1ccccc1
composite z-score [1]: 0.338 (inactive) | composite z-score [2]: 0.64 | z-score [3]: -1.68 | z-score [4]: -3.87 (inactive) | z-score [5]: 0.93 (inactive) | z-score [6]: 0.563 (inactive)

Cc1cccc([C@H]2C[C@H]3C(Br)=C[C@@]2(CO)C(=O)[C@]32CO2)c1
composite z-score [1]: 1.48 (inactive) | composite z-score [2]: 0.137 | z-score [3]: 1.54 | z-score [4]: -1.41 (inactive) | z-score [5]: -0.272 (inactive) | z-score [6]: -0.557 (inactive)

CC(CO)N1C(=O)[C@@H]2[C@H]3C(=O)OCC=C[C@H]3OC23C=CCN(c2ccc4ccccc4c2)C(=O)[C@@H]13 (some centres not stated)
composite z-score [1]: -0.0975 (inactive) | composite z-score [2]: 0.547 | z-score [3]: 0.48 | z-score [4]: -4.49 (inactive) | z-score [5]: -0.233 (inactive) | z-score [6]: 0.0823 (inactive)

O=C1O[C@H](c2ccccc2)[C@H](c2ccccc2)N2[C@H]1[C@@H](C(=O)N1CCN(c3ncccn3)CC1)[C@]1(C(=O)Nc3ccc(C#CC4(O)CCCCCC4)cc31)[C@H]2c1ccc(O)cc1
composite z-score [1]: 1.48 (inactive) | composite z-score [2]: 0.817 | z-score [3]: -0.797 | z-score [4]: -1.28 (inactive) | z-score [5]: -0.168 (inactive) | z-score [6]: -0.101 (inactive)

COc1c(C)cc(-c2nc(-c3ccccc3)c3c(c2C)CO[Si]3(C(C)C)C(C)C)cc1C
composite z-score [1]: 0.412 (inactive) | composite z-score [2]: -0.487 | z-score [3]: -2.79 | z-score [4]: -0.848 (inactive) | z-score [5]: 0.157 (inactive) | z-score [6]: 0.0254 (inactive)

C[N+](C)(C)CCCC[C@@H]1NC(=O)[C@H]2C[C@@H](C(=O)NCCCCCN)[C@@H](c3ccc(O)cc3)N2C1=O
composite z-score [1]: 0.528 (inactive) | composite z-score [2]: 0.69 | z-score [3]: 0.435 | z-score [4]: -1.12 (inactive) | z-score [5]: 0.932 (inactive) | z-score [6]: 0.79 (inactive)

COc1ccc(CCNC(=O)[C@@]2(C)c3ccccc3C(=O)N(Cc3ccc(OC(F)(F)F)cc3)[C@H]2c2ccc(CO)cc2)cc1
composite z-score [1]: 1.06 (inactive) | composite z-score [2]: 0.666 | z-score [3]: -1.21 | z-score [4]: -4.22 (inactive) | z-score [5]: -0.141 (inactive) | z-score [6]: -0.102 (inactive)

Cc1ccc(S[C@]2(C(=O)NC(C)C)CC(=O)N(Cc3ccccc3)[C@@H]2c2ccc(CO)cc2)cc1
composite z-score [1]: 1.13 (inactive) | composite z-score [2]: 0.123 | z-score [3]: 0.14 | z-score [4]: -1.54 (inactive) | z-score [5]: -0.412 (inactive) | z-score [6]: -0.32 (inactive)

CO[C@H]1O[C@H](CO)[C@@H](OC(=O)Nc2cccc(F)c2)[C@H](OC(=O)Nc2ccc3c(c2)OCO3)[C@@H]1OC(=O)Nc1ccc2c(c1)OCO2
composite z-score [1]: 0.968 (inactive) | composite z-score [2]: 0.894 | z-score [3]: -0.754 | z-score [4]: -6.1 (inactive) | z-score [5]: 0.223 (inactive) | z-score [6]: 0.613 (inactive)

CN1C2C=C(c3ccc(CO)cc3)C(C3C(=O)N(C(N)=O)C(=O)C32)C1C1CC1 (configuration not stated)
composite z-score [1]: -0.313 (inactive) | composite z-score [2]: 0.0909 | z-score [3]: -0.854 | z-score [4]: -6.63 (inactive) | z-score [5]: 0.258 (inactive) | z-score [6]: 0.169 (inactive)

O=C1O[C@H](c2ccccc2)[C@H](c2ccccc2)N2[C@H]1[C@@H](C(=O)O)[C@]1(C(=O)Nc3ccccc31)[C@H]2c1ccc(OCCO)cc1
composite z-score [1]: 1.13 (inactive) | composite z-score [2]: 0.711 | z-score [3]: -0.443 | z-score [4]: -6.4 (inactive) | z-score [5]: 0.618 (inactive) | z-score [6]: 0.612 (inactive)

O=C1c2ccccc2[C@](Cc2ccccc2I)(C(=O)NCCN2CCOCC2)[C@H](c2ccc(CO)cc2)N1Cc1ccccc1C(F)(F)F
composite z-score [1]: 0.0302 (inactive) | composite z-score [2]: 0.627 | z-score [3]: -1.29 | z-score [4]: -4.81 (inactive) | z-score [5]: -0.0107 (inactive) | z-score [6]: -0.105 (inactive)
